Hits are enriched below; roughly 2.3% of the tested compounds scored in any of these assays.
CHO-K1 Ca antag – counter-screen for M1 antagonists: effect in parental CHO-K1 cells. ATP-induced calcium, Fluo-8 fluorescence. inhibition, % at 3 µM. 360,000 compounds, 0.6% hits;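 active = inhibition above a per-plate cutoff, the plate's mean sample inhibition plus 3 SD, cut at about 24% in these data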
CHO-K1 Ca ag – nonselective activator or artifact in parental CHO-K1 cells; activation, % at 3 µM; Fluo-8 calcium fluorescence; scaled to maximal ATP response, vehicle zero; AID 602248; 360,000 compounds, 0.48% hits; in the data active = activation above about 15%;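 also: untransfected CHO-K1 host cells lacking M1 receptor as counterscreen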
CHRM1 antagonist – blocks human M1 muscarinic receptor | 360,000 compounds, 1.3% hits | CHO-K1 hM1, Fluo-8 calcium fluorescence, ACh EC80 antagonist | inhibition, % at 3 µM | P11229;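 active = percent inhibition above its own plate's cutoff, namely the mean of that plate's compound wells plus 3 SD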;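 also: peak over basal fluorescence ratio during 140 s after agonist addition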
Target sequence (P11229 whole entry, looked up): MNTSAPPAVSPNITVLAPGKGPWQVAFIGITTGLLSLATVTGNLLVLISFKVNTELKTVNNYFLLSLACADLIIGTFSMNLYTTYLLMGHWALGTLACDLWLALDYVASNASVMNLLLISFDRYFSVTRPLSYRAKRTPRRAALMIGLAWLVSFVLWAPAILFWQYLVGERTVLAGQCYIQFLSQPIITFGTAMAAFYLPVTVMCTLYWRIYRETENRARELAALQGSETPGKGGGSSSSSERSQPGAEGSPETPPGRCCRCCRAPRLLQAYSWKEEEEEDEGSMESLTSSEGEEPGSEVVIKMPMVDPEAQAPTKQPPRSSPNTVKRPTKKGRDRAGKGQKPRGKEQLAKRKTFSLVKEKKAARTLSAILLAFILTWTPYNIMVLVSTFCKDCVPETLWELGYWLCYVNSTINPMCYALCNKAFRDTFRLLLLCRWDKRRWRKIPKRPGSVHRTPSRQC
CHRM1 agonist – human M1 muscarinic receptor agonism; CHO-K1 hM1, Fluo-8 calcium fluorescence, agonist mode; 0% DMSO, 100% acetylcholine EC100; 360,000 compounds, 0.33% hits; AID 588814; activation, % at 3 µM; P11229;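 active = activation above the run's mean compound activation plus 3 SD, cut at about 16% in these data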;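 also: peak over basal fluorescence ratio within a 140 s kinetic read after compound addition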
M1 PAM parental – nonselective activator or artifact in parental CHO-K1 calcium assay | ATP EC20, Fluo-8 calcium fluorescence; 0% at ATP EC20, 100% at ATP max | activation, % at 3 µM | 360,000 compounds, 0.02% hits;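 active = activation above the run cutoff, the mean activation of all test compounds plus 3 SD, cut at about 40% in these data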;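 also: peak over basal fluorescence ratio in a 140 s read after ATP addition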
CHRM1 PAM – positive allosteric modulators of human M1 muscarinic receptor; activation, % at 3 µM; CHO-K1 hM1, Fluo-8 calcium fluorescence, ACh EC20; 0% = ACh EC20, 100% = maximal ACh; P11229; 360,000 compounds, 0.088% hits; AID 588819; in the data active = activation above about 19%, passing the limit was not always enough
Large screens that a line does not name were inactive.

COc1cccc(CNc2nc3cc(-c4cccc(C(=O)NCCO)c4)sc3c(=O)n2C)c1	none
COc1ccc(NC(=O)C(Sc2ccccc2)c2ccccc2)c(OC)c1 (stereo not given)	M1 PAM parental 43
Cc1ccc(C(=O)NNC(=O)c2ccc(NC(=O)C(C)(C)C)cc2)cc1	CHO-K1 Ca ag 15.2
Cc1ccc(S(=O)(=O)N2CCN(C(=O)COC(=O)CCOc3ccc(C(C)(C)C)cc3)CC2)cc1	CHRM1 antagonist 34.3
N#Cc1ccccc1S(=O)(=O)c1ccccc1C(=O)Nc1ccccc1	none
COc1ccccc1-[n+]1c(C)cc(/C=C2\Sc3ccccc3N2C)cc1C	CHO-K1 Ca antag 52, CHO-K1 Ca ag 34, CHRM1 antagonist 83, CHRM1 agonist 36
CCOc1ccc(OCCC(=O)OCC(=O)Nc2ccc(Cl)cn2)cc1	none
CN1CCN(C(=O)C2CCN(c3ncc(C(F)(F)F)cc3Cl)CC2)CC1	CHRM1 antagonist 72.5
OC(C#CCN1CCCC1)c1ccccc1 (stereo not given)	none
Cn1c(=O)[nH]c(=O)c2c1nc(SCc1ccccc1Cl)n2CC(N)=O	none
O=c1[nH]c(=S)[nH]c2c1[C@H](CCc1cccc(Cl)c1)O[C@H](C1CCCC1)C2	M1 PAM parental 41 (no result: CHRM1 antagonist, CHRM1 agonist, CHRM1 PAM)
O=[N+]([O-])c1cccc(-c2c(-c3ccccc3)ncc3ccc(F)cc23)c1	none
COc1ccc(S(=O)(=O)N2CCOCC2)cc1NC(=O)c1ccc(=O)[nH]c1	CHO-K1 Ca antag 54.3
COC(=O)c1cn(Cc2cc(OC)ccc2OC)cc(F)c1=O	none
NC(=O)N1CCN(CCCN2c3ccccc3Sc3cc(Cl)ccc32)CC1	none
Cn1c(SCC(=O)Nc2ccccc2Oc2ccccc2)nnc1C1CC1	none
CSc1ccccc1NC(=O)CN(C)C(=O)c1ccc(-n2cccn2)cc1	none
CCCCCCCCCCOC(=O)Cn1c(COc2ccccc2C)[n+](C)c2ccccc21	CHRM1 antagonist 86.3
O=C(Nc1cccc(S(=O)(=O)N2CCCCC2)c1)C1COc2ccccc2O1 (stereo not given)	none
Cc1ccccc1Cc1c(C)nc2nc(SCC(=O)NCCCN3CCCC3)nn2c1C	CHRM1 antagonist 50.0
O=C(NCc1ccc(Br)cc1)OC1CC2CC1[C@H]1CCCCN1C2=O (stereo not given in full)	none (no result: CHRM1 antagonist, CHRM1 agonist, CHRM1 PAM)
CCCN(CC(=O)Nc1ccccc1C)C(=O)COC(=O)c1cnc(C)cn1	none
CCOc1ccc(NC(=O)c2ccccc2CO)cc1	CHO-K1 Ca antag 30
COc1ccc(/C=N/NC(=O)c2nnn(-c3nonc3N)c2-c2cccc(OC)c2)cc1	CHRM1 agonist 38.5
Cc1ccccc1NS(=O)(=O)c1ccc2c(c1)n(C)c(=O)n2C	CHO-K1 Ca ag 15
Cc1ccc(-n2nnnc2Sc2ccc(S(=O)(=O)NCCN(C)C)cc2[N+](=O)[O-])cc1	CHRM1 antagonist 86.4
Cc1ccc(CC(C)(O)CC(C)(O)Cc2ccc(C)cc2)cc1 (stereo not given)	none
CCc1ccc(-c2nc(CS(=O)CC(=O)NCc3ccco3)c(C)o2)cc1 (stereo not given)	none
CC(=O)c1ccc(OCC(=O)Nc2cccc(S(=O)(=O)N3CCCC3)c2)cc1	CHRM1 antagonist 31
CC(=O)c1c(C)[nH]c(C(=O)OCC(=O)Nc2cc(Cl)ccc2[N+](=O)[O-])c1C	CHRM1 antagonist 25
CN1C(=S)N(c2cccnc2)C(=O)/C1=C\c1ccc(C(C)(C)C)cc1	none
CC(=O)Nc1ccc(NC(=O)c2nc(S(=O)(=O)Cc3cccc(C)c3)ncc2Cl)cc1	none
O=C(Nc1nnc(SCc2ccc(F)cc2)s1)C1CC(=O)N(c2ccc3c(c2)OCCO3)C1 (stereo not given)	none
COc1ccccc1CCN=C(N)NS(=O)(=O)c1ccc(C)cc1	CHO-K1 Ca ag 17.4
CCOC(=O)c1c(-c2ccccc2)csc1NC(=O)/C(C#N)=C/c1ccc(O)c(OC)c1	CHRM1 agonist 17
CC1CCN(CC(=O)N2c3ccccc3CCc3ccccc32)CC1	CHRM1 antagonist 72.2
CCN(CC)c1ccc2c(-c3ccc(S(=O)(=O)O)cc3S(=O)(=O)[O-])c3ccc(=[N+](CC)CC)cc-3oc2c1	CHO-K1 Ca ag 41, CHRM1 agonist 86
COc1cccc(CN(C)C(=O)c2cc(-c3ccc(OC)c(OC)c3)nc3ccccc23)c1	none
CCn1c(=O)c(-c2cc(=O)[nH][nH]2)c(O)c2ccccc21	none
CC1CCN(CC(O)CN2c3ccccc3Sc3ccccc32)CC1 (stereo not given)	CHO-K1 Ca ag 25
CC(C)C(=O)Nc1nnc(NC(=S)Nc2ccccc2)s1	CHO-K1 Ca ag 19.2
CN(CCCn1ccc(NC(=O)OCc2ccccc2)nc1=O)Cc1ccco1	none
O=C(Nc1ncccc1O)c1cccc(S(=O)(=O)N2CCCC2)c1	CHO-K1 Ca antag 26
Cc1ccc(NS(=O)(=O)c2cccc(C(=O)NCC(c3ccco3)N3CCCC3)c2)cc1 (stereo not given)	none
c1ccc2c(c1)OCC(CNc1ncnc3sccc13)O2 (stereo not given)	CHO-K1 Ca antag 30.7
CCN(CC)CCOC(=O)c1ccc(NC(=O)CCCN2C(=O)/C(=C/c3cccs3)SC2=S)cc1	CHRM1 antagonist 36.0
COc1ccc(OC)c(CN2CCN(C(=O)[C@@H](NC(=O)c3cccc(C)c3)C(C)C)CC2)c1	none
CC(c1ccccc1)n1c(Br)nc2c1c(=O)[nH]c(=O)n2C (stereo not given)	none
O=C(Nc1cccc2ccccc12)N1CCc2ccccc2C1	none
Cc1ccc(-c2nc3ncccc3o2)cc1NC(=O)C(C)(C)C	none
COc1ccc(-c2csc(N(CCCN(C)C)C(=O)c3cccs3)n2)cc1	CHRM1 antagonist 29.8
Cc1ccc(-c2nc(CSCC(=O)N3CCOCC3)c(C)o2)cc1	none
Cc1cc(N2CCCCC2)nc2ccccc12	none
CN(CC(=O)Nc1ccc(Cl)c(Cl)c1)C(=O)/C=C/c1ccc(F)cc1	CHO-K1 Ca antag 26
CCOc1ccc(CN2CCN(c3ncnc4scc(-c5ccccc5)c34)CC2)cc1	CHRM1 agonist 22
COc1ccc(CCN(C)C(=O)c2cc(-c3ccccc3)nc3ccc(C)cc23)cc1OC	none
O=C(NOCc1ccccc1)c1ccc(Cl)cc1	CHRM1 antagonist 41
CCCN1CCC(=O)N([C@H](CSc2ccccc2)c2ccccc2)CC1	none
COc1ccc(CC(C)Nc2cccc(SC)c2)cc1 (stereo not given)	none
COc1ccccc1CN(C)C(=O)c1cc(C)nc2ccccc12	none

Assay outcomes from PubChem.
